IL1B secr inh: blocks inflammasome-driven IL-1 beta release. 360,000 tested, 4.7% active. AID 743279. THP-1 LPS/ATP IL-1B secretion, AlphaLISA, 16 h; active compounds read low. activity change, % at 57.5 µM; in the data active means activity change below about -50%; inconclusive means mostly about -30% to -49%
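Secreted IL-1B measured by AlphaLISA bead assay after 16 h compound exposure of THP-1 cells; compounds (final up to 57.5 uM) added 1 h before LPS (250 ng/mL) and ATP (1.25 mM) stimulation; lower signal means less secretion.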
ELG1 DNA repair: ELG1-dependent DNA repair inhibition | HEK293T ELG1-luciferase reporter, luminescence, 16 h; DNA damage induced by 5-fluorouridine | Potency, µM (titrated, usually from 46.1 µM), inactives show top-dose activity change, negative = inhibition, most hits filed as inhibitors | 330,000 tested, 2.3% active; further: potency means the concentration at half of the fitted maximal effect; nearly all actives have a fitted effect of over 55% in size
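Overnight (16 hr) co-exposure of 2,000 cells/well to 5-fluorouridine and compound at 37 °C preceded detection. Luciferase was quantified via ONE-Glo luminescence; loss of signal denotes inhibition.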
HT1080 IDH1KD tx: toxicity to HT-1080 IDH1 knockdown cells (counter line). HT-1080 IDH1 knockdown viability, ATP luminescence, 48 h. Potency, µM (highest dose often 46.1 µM), inactives show at the top dose activity, negative = toxicity, most hits filed as cytotoxic. 360,000 tested, 2% active;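 further: potency means the concentration at half of the fitted maximal effect; 0% = DMSO wells and -100% = cell-free medium wells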
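Assay cells: HT-1080 with IDH1 knockdown, 750 per well, RPMI/5% FBS. Exposure: 48 h at 37 °C following 2 h pre-incubation. Read: CellTiter-Glo luminescence; fitted concentration-response, curve class assigned.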
DT40 TDP1 CPT: DT40-hTDP1 cell growth loss with CPT. Potency, µM (titrated, usually from 46.2 µM), without a hit: at the top dose activity change, negative = growth inhibition, usual class: inhibitors. 420,000 tested, 12% active. AID 686979. chicken DT40 Tdp1-/-;hTDP1 cells + 20 nM CPT, ATP luminescence, 48 h; further: potency means the concentration at half of the fitted maximal effect; nearly all actives have a fitted effect of over 55% in size
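Chicken DT40 Tdp1-/- cells complemented with human TDP1, 400 cells/well, exposed to compounds plus 20 nM camptothecin for at least 48 h at 37 C; viability read as ATP content by CellTiter-Glo luminescence.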
DT40 TDP1 no CPT: qHTS for Inhibitors of human tyrosyl-DNA phosphodiesterase 1 (TDP1): qHTS in cells in absence of CPT. Potency, µM (highest dose often 46.2 µM), without a hit: at the highest dose activity change, negative = growth inhibition, hits mostly inhibitors. 420,000 tested, 15% active. DT40 Tdp1-/- hTDP1 cells, no CPT, ATP luminescence, 48 h. AID 686978, 2013; further: potency means the concentration at half of the fitted maximal effect; nearly all actives have a fitted effect of over 55% in size
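Chicken DT40 Tdp1-/- cells stably complemented with human TDP1 were seeded at 400 cells/well with DMSO in place of 20 nM camptothecin. After compound pinning, cells grew at least 48 hr at 37 °C; viability read by CellTiter-Glo luminescence.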
HT1080-NT tox: kills 2HG-producing HT-1080-NT fibrosarcoma cells; HT-1080-NT fibrosarcoma viability, CellTiter-Glo ATP luminescence, 48 h; Potency, µM (highest dose often 46.1 µM), for the others: at the top dose activity, negative = less viability, usual class: cytotoxic; 360,000 tested, 1.6% active; AID 686970;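 further: NT is the 2HG producing partner of a matched IDH1 knockdown line; potency means the concentration at half of the fitted maximal effect; 0% = DMSO-treated cells and -100% = media-only wells without cells; nearly all actives have a fitted effect of over 55% in size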
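Toxicity toward the 2HG-producing NT line was scored as %Activity, normalised to DMSO and no-cell wells, from CellTiter-Glo luminescence after 48 hours' treatment.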
* hit, by the source's call; u = inconclusive; x = no result given. Shown are actives, neighbours in structure and some others; about 19% of the full set was active somewhere. Unless noted, the call rests on the fitted dose curve; in most records, active means well fitted curve in the direction sought with a large enough effect; inconclusive means small, poorly fitted or top-dose-only effect, or another doubt; inactive means no such curve, though single readings can be large; an effect the other way counts as inactive or inconclusive. Unless noted, on the % scale 0 is the no-effect control and ±100 the full control effect.

SMILES	IL1B secr inh	ELG1 DNA repair	HT1080 IDH1KD tx	DT40 TDP1 CPT	DT40 TDP1 no CPT	HT1080-NT tox
COc1cccc(-c2cc(NCc3cccnc3)ncn2)c1	x	x	x	11%	0%	x
O=C(CN1C(=O)C2(SCC(=O)N2c2cccc(Cl)c2)c2ccccc21)NC1CCCCC1 (stereo not drawn)	x	x	x	16µM*	18µM*	x
Cc1ccnc(NC(=O)c2ccccc2NC(=O)c2ccc(Cl)cc2Cl)c1	63	-9%	4.6µM*	3.7µM*	1.8µM*	2.9µM*
N#CC(c1ccc(Cl)cc1)c1ncc(C(F)(F)F)cc1Cl (stereo not drawn)	8	5%	-2%	-24%	-2%	0%
S=C(NCCCN1CCOCC1)N(Cc1ccccc1)Cc1ccccc1	-30	-7%	-9%	2%	-6%	-9%
Cc1cc(Br)cn2c(Cc3cccc(F)c3)c(C3CCCCC3)nc12	0	x	u	u	u	u
CCN1C(=O)C2C(c3ccccc3F)NC(Cc3ccc(O)cc3)(C(=O)OC)C2C1=O (stereo not drawn)	27	u	-5%	u	u	1%
COc1ccc(COCC(O)CN(Cc2ccco2)Cc2ccccc2O)cc1 (stereo not drawn)	5	-17%	0%	u	u	-4%
CC(C)(C)C(=O)N(Cc1ccc(Cl)cc1)c1cnccn1	20	u	-3%	u	12µM*	-1%
COc1cccc(N2CCN(C(=O)c3ccc(CS(=O)Cc4ccccc4Cl)o3)CC2)c1 (stereo not drawn)	-16	u	-12%	u	u	-12%
O=C(c1ccc(OC2CCN(CCc3ccccc3)CC2)cc1)N1CCCC1	-9	u	-6%	-10%	-10%	-2%
Cc1nn(C)cc1CN1CCCC(C(=O)c2ccc(-c3ccccc3)cc2)C1 (stereo not drawn)	-91*	u	u	u	21µM*	u
CN(CC(=O)Nc1cccc(F)c1)CC(=O)NC(c1ccccc1)c1ccccc1	-20	-20%	-15%	23µM*	u	-8%
O=C(Nc1ccc(Cl)cc1)C1Cc2c(-c3ccc(Cl)cc3)ccnc2O1 (stereo not drawn)	-11	x	u	23µM*	21µM*	u
COc1ccc(C(CCNCc2ccc(N(C)C)cc2)c2ccccc2)cc1 (stereo not drawn)	-101*	-28%	u	21µM*	21µM*	18µM*
NS(=O)(=O)c1ccc(CCNC(=O)CNCCc2ccccc2)cc1	10	2%	9%	-10%	-22%	1%
CN(CC(=O)Nc1ccccc1)CC(=O)Nc1ccc(F)cc1	-8	15%	26%	1%	-14%	13%
COC(=O)c1ccccc1CCC(C)=O	-8	9%	-1%	u	16µM*	1%
CC(C)NCCCCOc1ccc(Br)cc1Cl	-7	u	u	23µM*	18µM*	u
CCCn1c(N)c(C(=O)CN(C)CC(=O)Nc2c(Cl)cccc2Cl)c(=O)[nH]c1=O	u	u	-2%	16µM*	23µM*	-1%
O=C(NCc1cccnc1)Nc1ccc(Cl)cc1	-18	u	9%	1%	-4%	29%

High-throughput results as filed in PubChem.
